Measurements from the supplement of paper PMC6555819.

Each sequence was assayed on VDR:RXRa (NR concentration 270 nM, RXRa partner concentration 90 nM) (assay: PBM binding z-score (relative to random genomic background probes); higher = stronger binding; sequences stand for … in GC…GCGATTGACAGCGTAGAATGAAGG).
Description: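 Protein-binding microarray (Agilent 4x180K custom design, double-stranded 60-nt probes: 5' GC cap, 34-nt variable region, 24-nt constant primer region; full probe sequence given). Purified or IVT nuclear receptor:RXRα heterodimers (3:1 NR:RXRα, mostly 270:90 nM) or homodimers were incubated for 1 h in PBS with 2% milk and no ligand, then detected with Alexa488 antibodies. Fluorescence from o1-orientation probes (~5 replicates averaged) was converted to z-scores against 500 random hg19 background probes. Variable regions are seed direct-repeat (DR0–DR5) sites, all their single-nucleotide variants and half-site ablations.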

| Sequence | PBM binding z-score |
| --- | --- |
| CCTTACGGGTCACTGACAGGTTAGAGCATTTGGA | 3.33 |
| ATCGAAAGGTCGAGGCGAGTATAGAGAAAGGGAA | 2.33 |
| AGTCAAAGTTCAGGACGAGGTAGCGTAAAGCACG | 2.43 |
| CGTCAAAGTTCAACTAGGGTAACGTAAAGCACGC | 5.28 |
| CCTGCTAGGTCAATGGTCAGCTGAAGCAGCTCGC | 0.785 |
| ATACCAAGGTGAACGTGAGGTCGTTGATACTAAC | 4.41 |
| TAGCCTAGGTCAGAGCGGGCCAGTATACGCTATA | 0.36 |
| TCAGACAGGTGAAGGTAACTCCGGTACGCAGTCG | 0.726 |
| TATTGTAGATCAGCAGGTTAAGAAAGCTGGCCAA | 0.112 |
| TCGAGTGGGTTAGTCGGGGCATTCAGCCAACATA | 2.25 |
| CCACACAGGTGAGAAGGTAACTCAGCCTCGATTA | 0.0106 |
| TAGCCTAGGTCATTCAGGGGCCAATATAGAAAGC | 3.77 |
| CCTCCTAGGTCAATGGTCAGCTAAAGCAGCTCGC | 1.29 |
| ATCTCTAGGTAACCAAGTTCAGAGAATGCCGAAC | 4.26 |
| TAGCCTAGGACATTGGGCCAGTATAGTACGCATC | -0.544 |
| AGAATGAGGTTGTTAAGATCAGGGAATTGCGGTC | 0.496 |
| ATCGAAAGGCCGACGAGGTGAGTATACACCGTTT | 0.176 |
| TCTTGTAGTTCAAGCAGGTTAAGAAAGCCTGAGT | 3.32 |
| ATCTCTAGGTAAAGACAGTTCAGTGAATGCAAAT | 1.53 |
| GCAGACAGGTGAAACGCAGGAAACTCAGGGTGGC | -0.533 |

| Sequence | PBM binding z-score |
| --- | --- |
| TAGCCTAGGTCATGCGGGCCACTATAGTGTCGGC | 3.58 |
| ATCTCTAGGTAACCAAGTTCCGTGAATGCCGAAC | 0.306 |
| CATACAGGGTCAGCTACGCCAGAGTAGGGACGGC | 2.74 |
| TATACAGGGTCAAAGGCCCGAGTACGAATGTCGA | 4.53 |
| CGTCCTAGGTCATAGGAGGTCAGTGAAGACAGAT | 5.59 |
| CGTGCTAGGTCAATGGTCAGCTAAAGCAGCTCGC | 0.97 |
| TCGAGTGGGTTACCAATGGGGCATTCAGCTTTCT | 0.0141 |
| ACAGCCAGGTGAGTGAAGGTAACTCAGCTGGACG | -0.635 |
| TCTAGTTGGTCAAAGGTCACTCACTCGAAATGCG | 4.92 |
| ATCGAAAGGTCGTGAGGTGAGTCTACAGAAAGGC | 3.66 |
| ATCGATAGGTCGAAGGTGAGTATACCCACCCGAA | 0.776 |
| GCGACTGGGGGAAAGCAGGTTACCATAAGGTTGG | 0.39 |
| TCTTGCAGGCCAGAGGGTCACTCAAGAGGTACGG | 1.7 |
| CCTTACGGGTCACGCGGTTATAGCACGACGAGCG | 4.4 |
| ATCTAAAGGTCGTGAGGTGAGTATACAGAAAGGC | 3.73 |
| CTCGAAAGGTCGTGCTGAGGTGAGTATACCAAAC | 3.85 |
| TCTTGTAGATCAAGCACGTTAAGAAAGCCTGAGT | 0.187 |
| CGAACCAGGTCAAGGACAGTGAATCTCCGCACGC | 2.22 |
| TCTGCTAGGTCAGTTGGTCAGCTACCGAGCTGCC | 0.106 |
| CCTGCTAGGTCATGGTGAGCTAATCTACAGTATG | 1.37 |
